Screens from PubChem.
aSyn 5UTR act: Activators via SNCA 5'UTR binding, MLPCN; activity score, % (tested at 7.5 µM), hits read low; AID 1814; hit rate 7.1% among 300,000; alpha-synuclein 5'UTR reporter, activators screen; in the data active means activity score below about -60%
Active calls of the source: *. These entries were drawn from the full list.

SMILES | aSyn 5UTR act
N#C/C(=C\c1ccc(N2CCCCC2)o1)C(=O)Nc1cccc(Br)c1 | -178*
O=C(Nc1nc(-c2cccnc2)cs1)c1cccc([N+](=O)[O-])c1 | -84*
Cc1cc(/C=N/n2cnnc2)c(C)n1-c1ccc(OCc2ccccc2F)cc1 | -82*
c1cncc(-c2noc(C34CC5CC(CC(C5)C3)C4)n2)c1 | -87*
C(=C\c1nccc2c1[nH]c1ccccc12)/c1ccccc1 | -84*
COc1cc(/C=N/NC(=S)Nc2cccc(C(=O)O)c2)ccc1O | 70
CC(=O)c1cc(C#N)c(SCc2ccccn2)nc1C | -114*
Cc1cc(C(=O)CSc2nnnn2C)c(C)n1-c1ccc2c(c1)OCCO2 | -125*
Cc1ccccc1-c1nc2cc(N)ccc2o1 | -123*
Cn1cccc1C(=O)N/N=C/c1c(Cl)cccc1Cl | -100*
COC(=O)c1ccc2nc(NC(=O)C(C)C)sc2c1 | -74*
COc1ccc(-c2nnc(NC(=O)c3ccc(S(=O)(=O)N4COCC4(C)C)cc3)o2)cc1 | 76
CCOc1ccc(-n2c(SCC(=O)Nc3ccc(Br)cc3)nc3n[nH]c(C)c3c2=N)cc1 | 82
CCCCCC(=O)N/N=C(\C)c1ccc(NC(=O)c2ccco2)cc1 | -107*
CSc1cccc(NC(=S)Nc2cc(C)ccc2C)c1 | -139*
COc1cccc(C(=O)NNC(=S)NC2CCCCC2)c1 | -64*
Nc1nc(N)nc(COc2ccccc2)n1 | -106*
Cc1ccccc1COc1ccc(/C=C(\C#N)C(N)=O)cc1 | -105*
COc1ccc(OC)c(NC(=O)c2[nH]c(C)c(C(C)=O)c2C)c1 | -85*
FC(F)Sc1ccc(NC(=S)NC2CCCC2)cc1 | -105*
COc1ccc(Nc2nc(N)nc(CSC(=S)N3CCOCC3)n2)cc1 | -87*
O=C(N=C1c2ccccc2CN1c1ccc(F)c(Cl)c1)c1cccnc1Cl | -106*
O=C(NCc1cccs1)c1ccc(N2CCCCC2)nc1 | -131*
Cc1ccc(-c2nnc(SCC(=O)N3CCCC3)o2)cc1 | -104*
O=C(N/N=C/c1ccc(F)cc1)c1ccccc1 | -152*
SMILES | aSyn 5UTR act
O=C(Cc1ccc(-c2ccccc2)cc1)Nc1ccccn1 | -118*
O=C(Nc1nnc(-c2ccccc2F)s1)Nc1ccccc1F | -155*
CCCOc1cccc(C(=O)Nc2ccc(Br)cc2F)c1 | -161*
CN(C(=O)c1ccc(-c2ccccc2)cc1)C1CCCCC1 | -127*
CCn1c(-c2ccc(F)cc2)cnc1SCC(=O)N1CCc2ccccc21 | -85*
COc1ccc(C2=C/C(=C\c3ccccc3OC(C)=O)C(=O)O2)cc1 | -79*
CCC(=O)N1CCc2cc(-c3csc(NC(=O)c4ccco4)n3)ccc21 | -77*
Cn1cccc1C(=O)OCc1ccc(C(C)(C)C)cc1 | -141*
CCOc1ccc(NC(=O)c2ccccc2O)cc1 | -66*
COc1cccc(NCc2cc(=O)oc3cc(-c4ccccc4)c(O)cc23)c1 | -128*
CN(C)c1ccc(NC(=O)Nc2csc3ccccc23)cc1 | -141*
CCOc1ccc(-c2nnc(-c3cccs3)o2)cc1OCC | -86*
c1ccc(N/N=C2\CCCc3ccccc32)nc1 | -75*
O=C(NN=C1CCCCCC1)c1cccs1 | -75*
Cc1ccc(C(=O)c2cc3ccccc3o2)cc1[N+](=O)[O-] | -119*
CCOc1ccc(-c2nc(C)c(C(C)=O)n2O)cc1 | -173*
C/C(=N\Nc1ccccn1)c1ccc2c(c1)OCO2 | -159*
CCCCS/C(N)=N/N=C/c1ccccc1O | -153*
Cc1ccc(/C=N/NC(=O)c2nnn(-c3nonc3N)c2-c2cccs2)cc1 | 69
Cc1nc2sc(-c3ccccc3)cc2c(=O)n1/N=C/N(C)C | -156*
COCn1c(-c2cccc(Br)c2)nc2ccccc21 | -63*
CCc1nnc(NC(=O)/C=C/c2ccco2)s1 | -501*
NC(=O)CCCn1c(C(=O)c2cc(Cl)c(N)c(Cl)c2)c2ccc([N+](=O)[O-])cc2[n+]1[O-] | 71
O=C(CNC(=O)c1cccs1)c1ccc(Cl)cc1 | -89*
Cc1nnc(SCc2nc3ccccc3s2)n1N | -145*
SMILES | aSyn 5UTR act
COc1cc(C)ccc1OCCOc1ccccc1Cl | -208*
Cc1cc(C(=O)COC(=O)c2ccc3c(c2)OCO3)c(C)n1CC1CCCO1 (stereo not given) | -68*
COC(=O)C(Cc1ccc(OC(=O)c2ccc(C(F)(F)F)cc2)cc1)N1Cc2ccccc2C1=O (stereo not given) | -137*
Cc1c(CCOC(=O)CC23CC4CC(CC(C)(C4)C2)C3)sc[n+]1CC(=O)c1ccccc1 | -65*
CC(=O)NCCc1nc2cc(NC(=O)COc3cccc(C)c3)ccc2n1C | -62*
COc1ccc(Nc2nc3ccccc3n2C)cc1 | -101*
Cc1cccn2c(=O)c3cc(C(=O)NCc4ccco4)c(=N)n(C4CCCCC4)c3nc12 | -69*
Cc1ccc(NC2=C(Cl)C(=O)OC2OC(C)C)c(C)c1 (stereo not given) | 69
C=CCn1c(=O)c(C(=O)Nc2ccccc2S(N)(=O)=O)c(O)c2ccccc21 | -156*
O=C(Nc1cccc2ncccc12)c1ccc(-c2ccc(Br)cc2)o1 | -79*
Nc1ccc(SCc2nc3cccc4c3n2CCC4)cc1 | -99*
COc1ccc(C(=O)Nc2ccccc2C(=O)Nc2cccnc2)cc1 | -80*
C=CCN=Cc1sc2ccc(OCC)cc2c1O | -115*
COc1ccc(C(=O)Nc2cc(Cl)ccc2Cl)c(OC)n1 | -91*
CC(C)(C)CC(=O)Nc1cccc(-c2cn3cccnc3n2)c1 | -107*
Cc1ccc(OCc2cc(C(=O)NC(C)Cc3cccnc3)no2)cc1C (stereo not given) | -82*
CCc1ccccc1NC(=O)c1cc(-c2ccc(OC)cc2)on1 | -77*
COC(=O)C1=C(C)NC(C)=C(C(=O)OC)C1c1ccc(-c2cccc(Cl)c2Cl)o1 | -72*
COc1ccc(OCc2cc(C(=O)N3CCOCC3)no2)c(Cl)c1 | -82*
Nc1ccc(Oc2cccc(Oc3ccc(N)cc3)c2)cc1 | 87
C#CCN1C(=O)S/C(=C/c2cc(C)n(CC)c2C)C1=O | -193*
O=C1C(C=Nc2ccccc2O)=C(O)c2ccccc21 | -186*
CC(=O)Nc1c(C(=O)Nc2ccc3c(c2)OCO3)oc2ccccc12 | -88*
Cc1ccc(C)c(OCc2cc(C(=O)N3CCOCC3)no2)c1 | -97*
O=C(NNC(=O)c1ccccc1O)c1cc2ccccc2o1 | -86*
SMILES | aSyn 5UTR act
CS(=O)(=O)N1CCN(c2ccc(NC(=O)c3ccccc3)cc2)CC1 | -123*
CCN(CC)c1ccc(NC(=O)C2CC3CCC2C3)cc1 (stereo not given) | -68*
CCCCCCCCCCOC(=O)Cn1c(COc2ccc(Cl)cc2)[n+](C)c2ccccc21 | 83
CCCCN(CC)CCNC(=O)c1cc2c(-c3ccccc3F)nn(C)c2s1 | -75*
Cc1cc(C)c2c(N)c(C(=O)NNC(=O)c3ccccc3)sc2n1 | -108*
COC(=O)Cn1c(=NC(=O)c2cccc(OC)c2)sc2cc(OC)ccc21 | -87*
O=C(CCS(=O)(=O)c1ccccc1)N1CCN(c2ccc(F)cc2)CC1 | -79*
O=C(Nc1ccc2c(c1)OCO2)Oc1ccccc1 | -106*
COc1cccc(-c2noc(-c3cccs3)n2)c1 | -75*
N#Cc1c(N)n(C2CCCCC2)c2nc3ccccc3nc12 | 62
CC(C)c1ccc(C(=O)N/N=C/c2cccc(Cl)c2Cl)cc1 | -66*
